Test results taken from PubChem BioAssay (EPA / NIEHS).
Values joined by “and” are separate entries in the source; they are usually repeats but may differ in a detail not shown here. Equal entries are not always repeated. More than one record can exist for a structure, and the calls need not agree. Active and inactive are the calls of the source. The calls were made as follows: active = hit-call score of the fitted dose curve at least 0.9, where 1 is the maximum; inactive = score below 0.9.

Assays:
[1] = ATG_PBREM_CIS: Attagene CIS-FACTORIAL HepG2 Assay for human Phenobarbital-responsive Enhancer Module (PBREM) (AID 2282955); settings: HepG2 PBREM cis-reporter, Attagene multiplexed transcription; actives raise or lower the signal
Procedure, shortened: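 Cells were transfected with cis-element reporter units and treated for 24 h, after which RNA was extracted and reporter transcripts measured by RT-PCR and capillary electrophoresis.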

[2] = biological target: Paired box protein Pax-6 (Homo sapiens) (UniProt P26367); assay: ATG_Pax6_CIS: Attagene CIS-FACTORIAL HepG2 Assay for human Paired Box 6 (PAX6) (AID 2282956); settings: HepG2 CIS-FACTORIAL PAX6 reporter transcription, RNA readout; actives raise or lower the signal
Paired box protein Pax-6 (Homo sapiens), sequence (P26367 whole entry, looked up): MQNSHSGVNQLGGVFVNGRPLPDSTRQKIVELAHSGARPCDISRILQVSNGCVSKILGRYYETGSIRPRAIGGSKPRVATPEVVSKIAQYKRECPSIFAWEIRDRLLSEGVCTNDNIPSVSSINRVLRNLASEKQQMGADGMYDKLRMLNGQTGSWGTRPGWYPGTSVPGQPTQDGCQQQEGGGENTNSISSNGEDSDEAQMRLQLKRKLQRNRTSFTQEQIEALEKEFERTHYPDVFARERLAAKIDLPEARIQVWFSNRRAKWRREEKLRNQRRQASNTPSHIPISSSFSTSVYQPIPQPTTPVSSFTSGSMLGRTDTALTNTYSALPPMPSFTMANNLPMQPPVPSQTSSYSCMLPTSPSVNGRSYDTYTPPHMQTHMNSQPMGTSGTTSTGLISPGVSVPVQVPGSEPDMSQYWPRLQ
Procedure, shortened: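 Transient MRTU transfection of HepG2 → compound exposure 24 h → TriZol RNA, oligo(dT) RT → PCR, 6-FAM primer extension, HpaI cut → capillary electrophoresis; activity fitted both directions against DMSO.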

[3] = ATG_PXRE_CIS: Attagene CIS-FACTORIAL HepG2 Assay for human Pregnane X Receptor Element (PXRE) (AID 2282957); settings: HepG2 Attagene CIS-FACTORIAL PXRE reporter, mRNA; actives raise or lower the signal
Procedure, shortened: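 HepG2 cells transiently transfected with cis-regulated multiple reporter transcription units; endogenous factor activity measured as reporter mRNA 24 h after dosing. RT-PCR, fluorescent primer extension, HpaI digestion, capillary electrophoresis; bidirectional fit versus DMSO baseline.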

[4] = ATG_PPRE_CIS: Attagene CIS-FACTORIAL HepG2 Assay for human Peroxisome Proliferator-activated Response Element (PPRE) (AID 2282958); settings: HepG2 PPRE cis-element reporter, Attagene transcription factor profiling; actives raise or lower the signal
Procedure, shortened: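 In this cell-based multiplex, a PPRE cis element drives a reporter sequence in transiently transfected HepG2 cells. Following 24 h treatment, labeled cDNA amplicons are sized and quantified by capillary electrophoresis, with DMSO defining baseline.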

[5] = ATG_RORE_CIS: Attagene CIS-FACTORIAL HepG2 Assay for human RAR-related Orphan Receptor Element (RORE) (AID 2282959); settings: HepG2 Attagene cis-factorial RORE reporter, mRNA; actives raise or lower the signal
Procedure, shortened: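 Endogenous factor activity at a cis response element is read as reporter transcript levels in HepG2 cells, 24 h post-dose. Transcripts are quantified by RT-PCR with capillary electrophoresis, and data fitted in both directions against DMSO.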

[6] = ATG_Sox_CIS: Attagene CIS-FACTORIAL HepG2 Assay for human SRY-box transcription factor (SOX) (AID 2282960); settings: HepG2 Attagene cis-factorial SOX reporter, mRNA; actives raise or lower the signal
Procedure, shortened: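 Measures mRNA induction of a SOX1-associated reporter in HepG2 after 24 h dosing. Fluorescently labelled RT-PCR fragments are separated by capillary electrophoresis, and gain or loss relative to DMSO control is fitted.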

[7] = biological target: Transcription factor Sp1 (Homo sapiens) (UniProt P08047); assay: ATG_Sp1_CIS: Attagene CIS-FACTORIAL HepG2 Assay for human Specificity Protein 1 (Sp1) (AID 2282961); settings: HepG2 Sp1 cis-reporter transcription, actives raise or lower the signal
Transcription factor Sp1 (Homo sapiens), sequence (P08047 whole entry, looked up): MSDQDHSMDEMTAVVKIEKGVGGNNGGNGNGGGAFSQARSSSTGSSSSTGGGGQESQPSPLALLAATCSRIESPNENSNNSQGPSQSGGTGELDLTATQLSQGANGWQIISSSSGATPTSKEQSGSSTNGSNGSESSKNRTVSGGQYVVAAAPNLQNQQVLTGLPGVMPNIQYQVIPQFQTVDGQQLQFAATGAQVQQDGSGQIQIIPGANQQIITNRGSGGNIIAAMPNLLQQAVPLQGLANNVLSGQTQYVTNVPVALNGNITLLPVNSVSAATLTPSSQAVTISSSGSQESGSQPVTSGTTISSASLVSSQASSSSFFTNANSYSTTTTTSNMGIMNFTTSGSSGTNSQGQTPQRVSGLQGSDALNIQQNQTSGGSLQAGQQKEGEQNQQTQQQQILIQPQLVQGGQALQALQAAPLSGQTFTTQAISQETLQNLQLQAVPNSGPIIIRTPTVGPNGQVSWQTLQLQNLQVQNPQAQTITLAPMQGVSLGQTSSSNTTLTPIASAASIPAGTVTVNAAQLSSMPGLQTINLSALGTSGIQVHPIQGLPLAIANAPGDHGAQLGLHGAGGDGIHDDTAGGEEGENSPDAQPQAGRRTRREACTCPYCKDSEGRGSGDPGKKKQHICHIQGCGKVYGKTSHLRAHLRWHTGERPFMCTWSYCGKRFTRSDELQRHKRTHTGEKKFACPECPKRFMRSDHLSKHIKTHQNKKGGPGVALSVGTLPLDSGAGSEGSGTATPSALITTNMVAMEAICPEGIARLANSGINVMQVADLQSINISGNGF
Procedure, shortened: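 Cells: HepG2, transiently transfected with cis-regulated multiplexed reporters. Exposure: 24 h. Detection: reporter transcripts amplified, fluorescently labeled, restriction-digested and sized by capillary electrophoresis. Analysis: bidirectional fit relative to DMSO.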

[8] = ATG_SREBP_CIS: Attagene CIS-FACTORIAL HepG2 Assay for human Sterol Regulatory Element Binding (SREBP) (AID 2282962); settings: HepG2 Attagene cis-factorial SREBP reporter, mRNA; actives raise or lower the signal
Procedure, shortened: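 Transfected HepG2 (cis-regulated reporter library, endogenous TFs) → compound 24 h → total RNA → oligo(dT) RT → reporter-specific PCR → FAM primer extension, HpaI cut → CE fluorescence. Fit bidirectional vs DMSO.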

[9] = biological target: Signal transducer and activator of transcription 3 (Homo sapiens) (UniProt P40763); assay: ATG_STAT3_CIS: Attagene CIS-FACTORIAL HepG2 Assay for human Signal Transducer and Activator of Transcription 3 (STAT3) (AID 2282963); settings: HepG2, Attagene cis-factorial STAT3 reporter transcription; actives raise or lower the signal
Signal transducer and activator of transcription 3 (Homo sapiens), sequence (P40763 whole entry, looked up): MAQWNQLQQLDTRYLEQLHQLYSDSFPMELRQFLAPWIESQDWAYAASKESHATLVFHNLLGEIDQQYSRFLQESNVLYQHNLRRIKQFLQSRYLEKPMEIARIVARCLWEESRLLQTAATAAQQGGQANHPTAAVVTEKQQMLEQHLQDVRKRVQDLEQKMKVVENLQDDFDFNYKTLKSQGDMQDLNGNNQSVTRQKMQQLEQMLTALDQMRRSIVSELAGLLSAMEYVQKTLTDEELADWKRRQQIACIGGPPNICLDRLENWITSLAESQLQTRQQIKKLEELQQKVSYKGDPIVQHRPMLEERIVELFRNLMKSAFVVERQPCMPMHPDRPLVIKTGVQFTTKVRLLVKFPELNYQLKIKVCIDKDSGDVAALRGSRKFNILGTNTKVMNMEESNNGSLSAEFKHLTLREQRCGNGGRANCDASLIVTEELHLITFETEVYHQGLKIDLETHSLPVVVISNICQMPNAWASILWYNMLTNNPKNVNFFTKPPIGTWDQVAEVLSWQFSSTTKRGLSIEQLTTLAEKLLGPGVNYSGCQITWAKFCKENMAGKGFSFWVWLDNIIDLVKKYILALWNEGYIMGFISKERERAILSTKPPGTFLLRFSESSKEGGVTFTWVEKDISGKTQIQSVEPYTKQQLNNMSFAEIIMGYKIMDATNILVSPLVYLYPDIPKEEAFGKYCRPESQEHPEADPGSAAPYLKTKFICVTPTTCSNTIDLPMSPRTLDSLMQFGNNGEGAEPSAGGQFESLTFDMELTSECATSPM
Procedure, shortened: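 Transcript-level reporter assay. HepG2 transient MRTU transfection, 24 h exposure, fluorescence detection after RT-PCR and CE; DMSO baseline.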

[10] = ATG_TA_CIS: Attagene CIS-FACTORIAL HepG2 Assay for human TA Basal Promoter (AID 2282964); settings: HepG2 Attagene CIS-factorial TA basal promoter reporter; actives raise or lower the signal
Procedure, shortened: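 HepG2 cells transiently transfected with multiple reporter units under cis promoter elements, reporting endogenous transcription factor activity; this endpoint tracks the TA basal promoter as background control. Reporter mRNA after 24 h dosing measured by RT-PCR/capillary electrophoresis; bidirectional fits versus DMSO.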

SMILES | outcome [1] | AC50 [2] | outcome [2] | AC50 [3] | AC50 [4] | outcome [4] | AC50 [5] | outcome [5] | outcome [6] | outcome [7] | AC50 [8] | outcome [8] | outcome [9] | AC50 [10] | outcome [10] | outcome [3] | AC50 [6] | AC50 [1] | AC50 [7] | AC50 [9]
CCCOC(=O)c1ccc(O)cc1 | inactive | 142 µM (active) | inactive | 34.2 µM (active) and 60 µM (active) | 77.5 µM (active) | inactive | 128 µM (active) | inactive | inactive | inactive | 26.4 µM (active) | inactive | inactive | 162 µM (active) | inactive | – | – | – | – | –
O=C(/C=C/c1ccc(O)cc1)CC(=O)/C=C/c1ccc(O)cc1 | inactive | 14.6 µM (active) | – | – | – | inactive | 2.56 µM (active) | – | – | inactive | – | inactive | inactive | – | inactive | inactive | 25.7 µM (active) | – | – | –
C#C[C@]1(O)CC[C@H]2[C@@H]3CCC4=CC(=O)CC[C@@H]4[C@H]3CC[C@@]21C | inactive | – | inactive | 26.9 µM (active) [middle of 4 runs] | – | inactive | – | inactive | inactive | inactive | – | inactive | inactive | – | inactive | – | – | – | – | –
c1ccc2c(c1)ccc1ccccc12 | inactive | – | inactive | 58.4 µM (active) | – | inactive | – | inactive | inactive | inactive | – | inactive | inactive | – | inactive | – | – | – | – | –
CC#C[C@]1(O)CC[C@H]2[C@@H]3CCC4=CC(=O)CCC4=C3[C@@H](c3ccc(N(C)C)cc3)C[C@@]21C | inactive | 11.6 µM (active) [middle of 4 runs] | – | 1.03 µM (active) [middle of 4 runs] | – | – | 6.68 µM (active) [middle of 4 runs] | – | inactive | inactive | 23.9 µM (active) and 91.2 µM (active) and 31.7 µM (active) | inactive | inactive | 9.11 µM (active) and 8.72 µM (active) and 27.2 µM (active) | inactive | – | – | 11.5 µM (active) and 4.77 µM (active) and 13 µM (active) | 122 µM (active) and 27.5 µM (active) | –
CC[C@H](C)[C@@H](C(=O)O)n1sc2ccccc2c1=O | inactive | – | inactive | – | – | inactive | – | inactive | inactive | inactive | – | inactive | inactive | – | inactive | inactive | – | – | – | –
CCCCCCCCCCCCc1ccccc1S(=O)(=O)O | inactive | – | inactive | 4.41 µM (active) | – | inactive | – | inactive | inactive | inactive | – | inactive | inactive | – | inactive | – | – | – | – | –
CCC(=C(c1ccc(O)cc1)c1ccc(OCCN(C)C)cc1)c1ccccc1 | inactive | 7.1 µM (active) and 9.41 µM (active) | inactive | 1.05 µM (active) [middle of 4 runs] | – | inactive | – | – | inactive | inactive | 3.6 µM (active) | inactive | inactive | 10 µM (active) | inactive | – | 7.1 µM (active) and 11.3 µM (active) | 7.1 µM (active) and 11.2 µM (active) | 13.4 µM (active) | –
c1ccc2cc3c(ccc4ccccc43)cc2c1 | inactive | – | inactive | 8.53 µM (active) and 20.8 µM (active) | – | – | 1.44 µM (active) | inactive | inactive | inactive | – | inactive | inactive | – | inactive | inactive | – | – | – | –
NCC(F)(F)C(F)(F)C(F)(F)C(F)(F)C(F)(F)C(F)(F)C(F)(F)F | inactive | – | inactive | – | – | inactive | – | inactive | inactive | inactive | – | inactive | inactive | – | inactive | inactive | – | – | – | –
ClC1=C(Cl)C(Cl)(Cl)C(Cl)=C1Cl | inactive | 18.4 µM (active) and 6.7 µM (active) | – | 16.2 µM (active) and 6.82 µM (active) | – | inactive | – | inactive | inactive | – | 11.1 µM (active) | inactive | inactive | – | inactive | – | – | 13.5 µM (active) | 15.7 µM (active) and 7.29 µM (active) | 21.7 µM (active)
CCCCCCC(=O)O | inactive | – | inactive | 53.4 µM (active) | – | – | – | inactive | inactive | inactive | – | inactive | inactive | – | inactive | inactive | – | – | – | –
CC1=C(/C=C/C(C)=C/C=C/C(C)=C/C(=O)O)C(C)(C)CCC1 | inactive | 42.8 µM (active) | inactive | 1.48 µM (active) and 1.26 µM (active) | 43.6 nM (active) and 9.62 µM (active) | – | 8.89 µM (active) | inactive | – | inactive | – | inactive | inactive | 21.4 µM (active) | inactive | – | 51.1 µM (active) and 24.6 µM (active) | 6.62 µM (active) | 11.9 µM (active) | –
OCCC(F)(F)C(F)(F)C(F)(F)C(F)(F)C(F)(F)C(F)(F)F | inactive | 176 µM (active) | inactive | – | – | inactive | – | inactive | inactive | inactive | 100 µM (active) | inactive | inactive | – | inactive | inactive | – | – | – | –
O=c1c(-c2ccc(O)cc2)coc2cc(O)ccc12 | inactive | – | inactive | – | 42 µM (active) and 52.3 µM (active) | inactive | – | inactive | inactive | inactive | 47.5 µM (active) and 91.4 µM (active) | inactive | inactive | – | inactive | inactive | – | – | 38.8 µM (active) | –
